Values joined by “and” are separate entries in the source; they are usually repeats but may differ in a detail not shown here. Equal entries are not always repeated. Records with an inconclusive call do not appear. Where a call stands in place of a potency, no number is given. Active and inactive are the calls of the source. Unless noted, the call rests on the fitted dose curve; in most records, active means well fitted curve in the direction sought with a large enough effect; inconclusive means small, poorly fitted or top-dose-only effect, or another doubt; inactive means no such curve, though single readings can be large; an effect the other way counts as inactive or inconclusive.
Tests used:
[1] = Cell Viability - Hek293 (AID 427;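 active means compounds whose dose-response curve shows a full or clear partial loss of cell viability, called from curve shape rather than a numeric limit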;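 further: potency means the concentration at half of the fitted maximal effect; cells exposed to compound for 40 hours at 37 °C before reading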); details: qHTS
In short: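 AC50 values derive from Hill-modelled concentration-response of ATP-based luminescence, normalized between DMSO-only and 100 uM tamoxifen controls. Cells were exposed in complete culture medium for 40 hr at 37 °C before detection.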

[2] = target: Mitogen-activated protein kinase 10 (Mus musculus) (UniProt Q61831); experiment: JNK3 AlphaScreen Assay (AID 530; active means well fitted curve in either direction with a large enough effect, not every such curve was filed as active;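 further: kinase came from lysate of stimulated human HepG2 cells; signal reports phosphorylation of biotinylated GST-cJun 1-79 at Ser73 with 10 µM ATP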); details: JNK3 lysate, c-Jun phosphorylation; series mostly up to 57.1 µM
In short: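 qHTS titrations with 15 min compound pre-incubation before adding ATP (10 uM final). Read-out: AlphaScreen of Ser73-phosphorylated biotin-GST-cJun using HepG2 lysate JNK3 activated by IL-1β and TNFα.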

[3] = Cellular Toxicity (caspase-3) Renal Proximal Tubule (AID 667); details: renal proximal tubule cells; series mostly up to 91.7 µM;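 further: cells exposed to compound for 16 hours at 37 °C before detection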
In short: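 In qHTS format, rat primary proximal tubule cells seeded at 1000 per well are exposed to compounds for 16 hours at 37 °C. An increase in Caspase-Glo 3/7 luminescence indicates caspase activation.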

[4] = MultiTox-Fluor Cytotoxicity Assay - LYMP1-001 - Live Cells (AID 947); details: LYMP1-001 lymphoblastoid cells, live-cell protease fluorescence viability; series mostly up to 92.2 µM
[5] = Cell Viability - LYMP2-003 (AID 965); details: LYMP2-003 lymphoblastoid cell viability; series mostly up to 92.2 µM;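 further: cells exposed to compounds for 24 h before reading; nearly all actives have a fitted effect of over 50% in size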; further: potency means the concentration at half of the fitted maximal effect
In short: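 Acute cytotoxicity is scored as a concentration-dependent drop in intracellular ATP, measured by luciferase luminescence in human lymphoblastoid cells treated for 24 hours at 37 C. AC50 values derive from Hill-equation modelling.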

[6] = Cell Viability - LYMP2-013 (AID 970); details: LYMP2-013 lymphoblastoid cells viability; series mostly up to 92.2 µM; further: nearly all actives have a fitted effect of over 55% in size; further: potency means the concentration at half of the fitted maximal effect
In short: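 Cytotoxicity is scored as a concentration-dependent drop in intracellular ATP in human lymphoblastoid cells after 24 hr compound exposure at 37 C. ATP is quantified by luciferase luminescence, and AC50 values come from Hill-equation modeling.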

[7] = Cell Viability - LYMP2-008 (AID 980); details: LYMP2-008 lymphoblastoid cell viability, qHTS; series mostly up to 92.2 µM; further: nearly all actives have a fitted effect of over 60% in size; further: potency means the concentration at half of the fitted maximal effect
In short: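 Cells seeded at 2500/well and rested 5 hr at 37 C; compounds added over a concentration range and incubated 24 hr at 37 C; CellTiter-Glo added, 30 min at room temperature; luminescence read and AC50 fitted with Hill model.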

[8] = Cell Viability - LYMP2-018 (AID 985); details: LYMP2-018 lymphoblastoid cells, viability (qHTS); series mostly up to 92.2 µM; further: nearly all actives have a fitted effect of over 50% in size; further: potency means the concentration at half of the fitted maximal effect
In short: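 Seed 2500 lymphoblastoid cells per well, incubate 5 hr at 37 C, add compound and incubate 24 hr at 37 C, add CellTiter-Glo, wait 30 min at room temperature, then read luminescence.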

[9] = Cell Viability - LYMP2-022 (AID 987); details: LYMP2-022 lymphoblastoid cell viability; series mostly up to 92.2 µM; further: nearly all actives have a fitted effect of over 55% in size; further: potency means the concentration at half of the fitted maximal effect
In short: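 Cells were seeded at 2500 per well, rested 5 hr at 37 C, and treated with titrated compounds for 24 hr at 37 C. Cellular ATP was then quantified by luciferase luminescence, and AC50 values were derived from Hill-modelled concentration-response curves.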

[10] = Cell Viability - LYMP1-002 - Assay at 40 hr (AID 994); details: LYMP1-002 lymphoblastoid cell viability; series mostly up to 92.2 µM; further: nearly all actives have a fitted effect of over 60% in size
In short: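 Cells are plated at 2500 per well and rested 5 hr at 37 C. Compounds are added and incubated 40 hr at 37 C. CellTiter-Glo reagent is added for 30 min at room temperature before luminescence is read.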

[11] = qHTS assay for small molecule agonists of retinoid X receptor alpha signaling (AID 588544; calls by dose curve); details: HEK293T RXRa-UAS-bla, beta-lactamase reporter, 18 h; 530 nm emission
[12] = target: Retinoic acid receptor RXR-alpha (Homo sapiens) (UniProt P19793); experiment: as above; details: HEK293T RXRa-UAS-bla, beta-lactamase reporter, 18 h; series mostly up to 76.7 µM
Chain of Retinoic acid receptor RXR-alpha (Homo sapiens) (P19793 whole entry, looked up): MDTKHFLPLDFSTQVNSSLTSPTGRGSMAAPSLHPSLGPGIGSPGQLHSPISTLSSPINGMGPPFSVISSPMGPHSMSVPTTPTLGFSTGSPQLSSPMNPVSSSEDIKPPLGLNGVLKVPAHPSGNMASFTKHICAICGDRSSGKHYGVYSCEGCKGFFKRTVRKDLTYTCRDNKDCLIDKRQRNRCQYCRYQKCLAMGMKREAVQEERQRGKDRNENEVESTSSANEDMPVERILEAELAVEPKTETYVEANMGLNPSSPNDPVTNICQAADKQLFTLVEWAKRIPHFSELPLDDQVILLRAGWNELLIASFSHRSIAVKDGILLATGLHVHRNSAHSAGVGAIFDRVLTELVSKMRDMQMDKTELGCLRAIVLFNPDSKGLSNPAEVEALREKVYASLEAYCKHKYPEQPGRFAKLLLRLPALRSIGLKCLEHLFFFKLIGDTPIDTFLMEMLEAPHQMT

[13] = qHTS assay for small molecule antagonists of retinoid X receptor alpha signaling (AID 588546); details: HEK293T RXRa-UAS-bla, beta-lactamase ratio, antagonist mode; measured here: W530 green channel, cytotoxicity proxy;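 further: cells stimulated with 9-cis-retinoic acid as agonist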
In short: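 Beta-lactamase reporter inhibition, read as CCF4 fluorescence ratio (ex 405, em 460/530 nm) after 2 h at RT. HEK293T UAS-bla cells, 2500/well, were stimulated with 9-cis-RA at 500 or 100 nM final alongside test compound for 18 h at 37 C.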

[14] = target: Thyroid hormone receptor beta (Homo sapiens) (UniProt P10828); experiment: qHTS assay for small molecule antagonists of thyroid hormone receptor beta signaling (AID 588547; active means well fitted inhibition curve with a large enough effect in the signal ratio, with a control signal flat, not every such curve was filed as active; the % refers to the signal ratio;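 further: cells stimulated with 0.4 nM T3 agonist during compound exposure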); details: TR-UAS-bla HEK293, beta-lactamase ratio, antagonist mode, 18 h
Chain of Thyroid hormone receptor beta (Homo sapiens) (P10828 whole entry, looked up): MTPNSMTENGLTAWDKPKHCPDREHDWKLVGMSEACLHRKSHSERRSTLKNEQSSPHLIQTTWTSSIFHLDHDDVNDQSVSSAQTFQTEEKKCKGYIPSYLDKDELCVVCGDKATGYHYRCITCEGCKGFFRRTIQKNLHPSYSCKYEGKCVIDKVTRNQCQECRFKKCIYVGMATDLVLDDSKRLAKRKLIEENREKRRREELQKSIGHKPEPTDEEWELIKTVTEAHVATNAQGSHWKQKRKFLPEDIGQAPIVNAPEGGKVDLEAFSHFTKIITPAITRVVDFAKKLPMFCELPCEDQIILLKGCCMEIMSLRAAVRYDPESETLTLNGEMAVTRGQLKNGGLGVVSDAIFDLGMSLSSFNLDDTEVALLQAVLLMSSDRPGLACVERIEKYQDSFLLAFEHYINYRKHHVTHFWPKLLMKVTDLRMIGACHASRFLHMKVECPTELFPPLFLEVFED
In short: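 Inhibition of T3-driven (0.4nM final) beta-lactamase reporter activity was measured over 0.59 nM to 92 uM compound after 18 h at 37 C. The cells were GripTite HEK293 TR-UAS-bla in charcoal/dextran-stripped serum, with CCF4 ratio read-out and IC50 from Hill fits.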

[15] = target: Voltage-gated inwardly rectifying potassium channel KCNH2 (Homo sapiens) (UniProt Q12809); experiment: qHTS Assay for Small Molecule Inhibitors of the Human hERG Channel Activity (AID 588834); details: U2OS BacMam hERG, FluxOR thallium flux fluorescence; series mostly up to 92.2 µM;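 further: lower thallium flux fluorescence means stronger hERG block; nearly all actives have a fitted effect of over 50% in size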; further: potency means the concentration at half of the fitted maximal effect
Chain of Voltage-gated inwardly rectifying potassium channel KCNH2 (Homo sapiens) (Q12809 whole entry, looked up): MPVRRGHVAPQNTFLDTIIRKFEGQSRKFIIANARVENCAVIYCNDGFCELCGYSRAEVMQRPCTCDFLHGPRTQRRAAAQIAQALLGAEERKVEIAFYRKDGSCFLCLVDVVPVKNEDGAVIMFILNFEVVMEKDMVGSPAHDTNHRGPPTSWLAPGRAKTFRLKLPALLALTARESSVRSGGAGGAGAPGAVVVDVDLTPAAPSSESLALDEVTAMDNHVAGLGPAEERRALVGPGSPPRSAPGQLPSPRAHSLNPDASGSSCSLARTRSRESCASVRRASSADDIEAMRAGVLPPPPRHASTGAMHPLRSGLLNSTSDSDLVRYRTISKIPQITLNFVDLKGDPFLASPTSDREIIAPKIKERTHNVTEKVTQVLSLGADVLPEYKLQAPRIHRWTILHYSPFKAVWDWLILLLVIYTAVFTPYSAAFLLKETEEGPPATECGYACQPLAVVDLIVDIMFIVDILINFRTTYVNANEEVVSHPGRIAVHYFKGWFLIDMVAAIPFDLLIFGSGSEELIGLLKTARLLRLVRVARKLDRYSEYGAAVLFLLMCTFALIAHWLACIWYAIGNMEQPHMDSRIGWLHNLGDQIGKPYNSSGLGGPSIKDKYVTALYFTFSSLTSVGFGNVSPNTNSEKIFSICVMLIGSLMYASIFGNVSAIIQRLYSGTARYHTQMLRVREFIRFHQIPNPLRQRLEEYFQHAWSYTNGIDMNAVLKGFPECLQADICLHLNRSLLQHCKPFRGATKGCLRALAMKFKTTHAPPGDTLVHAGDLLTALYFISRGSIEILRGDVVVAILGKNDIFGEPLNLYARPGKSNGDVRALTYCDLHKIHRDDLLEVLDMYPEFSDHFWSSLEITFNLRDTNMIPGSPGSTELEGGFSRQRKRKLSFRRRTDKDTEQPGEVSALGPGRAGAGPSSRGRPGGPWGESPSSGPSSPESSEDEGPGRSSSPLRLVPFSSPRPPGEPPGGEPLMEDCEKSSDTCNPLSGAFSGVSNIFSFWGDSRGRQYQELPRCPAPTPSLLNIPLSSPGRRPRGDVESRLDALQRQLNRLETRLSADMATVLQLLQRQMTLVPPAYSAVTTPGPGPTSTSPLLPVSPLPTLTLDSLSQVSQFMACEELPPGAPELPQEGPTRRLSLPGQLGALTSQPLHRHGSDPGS
In short: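 Cells were infected with hERG-BacMam virus for 4 hrs at room temperature, grown overnight, then seeded at 2000/well. After dye loading and roughly 10 min compound treatment, thallium influx was triggered and fluorescence recorded.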

[16] = qHTS assay for small molecule disruptors of the mitochondrial membrane potential - 5 hr assay (AID 651755; calls by dose curve; further: nearly all actives have a fitted effect of over 40% in size; further: potency means the concentration at half of the fitted maximal effect); details: JC-1-type ratio dye; series mostly up to 92.2 µM
In short: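 Membrane-potential dye readout: red aggregate (540 ex/590 em) versus green monomer (490 ex/535 em) fluorescence after 30 min dye loading, following 5 hr compound exposure at 37C of overnight-plated HepG2 cells.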

[17] = target: Tumor necrosis factor (Homo sapiens) (UniProt P01375); experiment: qHTS assay to identify small molecules that stimulate Tumor Necrosis Factor-alpha (TNF-alpha) secretion (AID 651757; active means well fitted curve in the direction sought with a large enough effect in the signal ratio; the % refers to the signal ratio); details: Human cells, HTRF 665/615 ratio; series mostly up to 92.2 µM
Chain of Tumor necrosis factor (Homo sapiens) (P01375 whole entry, looked up): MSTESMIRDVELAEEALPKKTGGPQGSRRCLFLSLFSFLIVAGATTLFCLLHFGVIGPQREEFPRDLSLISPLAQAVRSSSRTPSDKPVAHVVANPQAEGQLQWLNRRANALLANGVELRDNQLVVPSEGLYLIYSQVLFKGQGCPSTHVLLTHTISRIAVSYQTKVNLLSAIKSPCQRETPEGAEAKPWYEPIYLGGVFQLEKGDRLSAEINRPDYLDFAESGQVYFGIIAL
In short: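 Human monocytic THP-1 cells are plated, treated with compound and held at 37 C for 17 hrs. Labeled anti-TNF-alpha antibody mixture is then added; after 3 hr at room temperature, TR-FRET signal reports secreted TNF-alpha.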

[18] = target: Nuclear receptor subfamily 1 group I member 2 (Rattus norvegicus) (UniProt Q9R1A7); experiment: qHTS assay for small molecule activators of the rat pregnane X receptor (rPXR) signaling pathway (AID 651751; call rule not given here); details: rPXR reporter cells, luciferase (One-Glo), 24 h
Chain of Nuclear receptor subfamily 1 group I member 2 (Rattus norvegicus) (Q9R1A7 whole entry, looked up): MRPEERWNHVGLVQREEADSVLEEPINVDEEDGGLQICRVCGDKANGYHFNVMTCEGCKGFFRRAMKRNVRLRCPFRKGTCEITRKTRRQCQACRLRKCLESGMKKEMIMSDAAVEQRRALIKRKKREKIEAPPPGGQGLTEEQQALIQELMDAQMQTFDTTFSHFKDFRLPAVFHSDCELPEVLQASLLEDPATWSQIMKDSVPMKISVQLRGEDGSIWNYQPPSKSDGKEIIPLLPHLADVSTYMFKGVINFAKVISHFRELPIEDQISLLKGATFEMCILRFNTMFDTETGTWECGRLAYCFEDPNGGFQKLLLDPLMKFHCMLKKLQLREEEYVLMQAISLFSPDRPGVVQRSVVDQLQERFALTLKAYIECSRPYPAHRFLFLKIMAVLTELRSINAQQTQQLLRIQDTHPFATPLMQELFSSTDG

[19] = qHTS assay for small molecule activators of the human pregnane X receptor (PXR) signaling pathway (AID 720659; call rule not given here); details: DPX-2 HepG2 CYP3A4-luciferase, 24 h; series mostly up to 92.3 µM
[20] = Cell Viability - LYMP2-005 (AID 967); details: LYMP2-005 lymphoblastoid cell viability; series mostly up to 92.2 µM; further: potency means the concentration at half of the fitted maximal effect
In short: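 qHTS viability screen in LYMP2-005 cells: 24 h at 37 C with compound, ATP luminescence via CellTiter-Glo, AC50 from Hill curves.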

Row | Compound | Potency [1] | Potency [2] | outcome [3] | outcome [4] | Potency [5] | Potency [6] | Potency [7] | Potency [8] | Potency [9] | Potency [10] | max response [11] | outcome [12] | max response [13] | activity change % (negative = inhibition) [14] | Potency [15] | Potency [16] | outcome [17] | max response [18] | outcome [19] | Potency [20]
1 | BrCCc1ccccc1 | > 92 µM (inactive) | inactive | inactive | inactive | inactive | inactive | inactive | inactive | inactive | inactive | 1.56% | inactive | 2.46% | -8.86% (inactive) | inactive | inactive | inactive | -6.29% (inactive) | inactive | –
2 | Cc1ccc([N+](=O)[O-])cc1 | > 92 µM (inactive) | inactive | inactive | inactive | inactive | inactive | inactive | inactive | inactive | inactive | -18.4% | inactive | 1.21% | 0.221% (inactive) | inactive | inactive | inactive | 3.32% (inactive) | inactive | inactive
3 | CCOC(=O)CBr | > 92 µM (inactive) | inactive | inactive | inactive | inactive | inactive | inactive | inactive | inactive | inactive | 8.56% | inactive | -3.97% | -6.62% (inactive) | inactive | inactive | inactive | 2.21% (inactive) | inactive | inactive
4 | CCOC(=O)C1OC1(C)c1ccccc1 (stereo not drawn) | > 92 µM (inactive) | inactive | inactive | inactive | – | inactive | inactive | inactive | inactive | inactive | -8.71% | inactive | 1.36% | 6.83% (inactive) | inactive | inactive | inactive | -3.02% (inactive) | – | inactive
5 | C/C=C/C=O | > 92 µM (inactive) | inactive | inactive | inactive | inactive | inactive | inactive | inactive | inactive | inactive | -18.6% | inactive | – | -1.85% (inactive) | – | – | inactive | 18.2% (inactive) | inactive | inactive
6 | N#C/C=C/C#N | – | inactive | inactive | inactive | 20 µM (active) | 39.8 µM (active) | 39.8 µM (active) | 31.6 µM (active) | 15.8 µM (active) | inactive | – | – | – | -13.1% (inactive) | inactive | inactive | inactive | -4.77% (inactive) | inactive | 25.1 µM (active)
7 | Brc1cccc(-c2ccccc2)c1 | > 92 µM (inactive) | inactive | inactive | inactive | inactive | inactive | inactive | inactive | inactive | inactive | -12% | inactive | – | 0.106% (inactive) | 35.5 µM (active) | inactive | inactive | 2.39% (inactive) | inactive | inactive
8 | Cc1ccc(OP(=O)(Oc2ccc(C)cc2)Oc2ccc(C)cc2)cc1 | > 92 µM (inactive) | – | inactive | inactive | inactive | inactive | inactive | inactive | inactive | inactive | -17.7% | inactive | -10.5% and -16.2% | -7.32% (inactive) and 3.64% (inactive) | 20 µM (active) | 13.3 µM (active) | inactive | – | – | inactive
9 | CCCCNC(=O)n1c(NC(=O)OC)nc2ccccc21 | > 92 µM (inactive) | inactive | inactive | – | inactive | inactive | inactive | inactive | – | – | 14.8% | – | 3.99% | -13.8% (inactive) and -24% (inactive) | inactive | inactive | inactive | – | inactive | inactive
10 | Cc1cccc(N)c1C | > 92 µM (inactive) | inactive | inactive | inactive | inactive | inactive | inactive | inactive | inactive | – | -3.13% | – | -9% | 2.82% (inactive) | inactive | inactive | inactive | -0.698% (inactive) | inactive | inactive
11 | ClC(Cl)(Cl)C(Cl)(Cl)Cl | > 92 µM (inactive) | inactive | inactive | inactive | inactive | inactive | inactive | inactive | inactive | inactive | 0.0695% | inactive | -34.4% | 3.45% (inactive) | – | inactive | inactive | 6.05% (inactive) | inactive | inactive
12 | N#CC(Br)Br | > 92 µM (inactive) | inactive | inactive | inactive | inactive | – | – | – | – | inactive | 0.349% | inactive | -2.67% | 17% (inactive) | inactive | inactive | inactive | -7.42% (inactive) | inactive | inactive
13 | Cl/C=C/Cl | > 92 µM (inactive) | inactive | inactive | inactive | inactive | inactive | inactive | inactive | inactive | inactive | 1.12% | inactive | -8.73% | -4.77% (inactive) | inactive | – | inactive | -3.34% (inactive) | inactive | inactive
14 | Clc1cccc(Cl)c1Cl | > 92 µM (inactive) | – | inactive | – | inactive | inactive | inactive | inactive | inactive | inactive | 4.23% and 3.5% | inactive | 3.05% and -10.8% | -6.61% (inactive) and -16.3% (inactive) | inactive | inactive | inactive | -2.59% (inactive) and 0.772% (inactive) | inactive | inactive
15 | Cc1cc(-c2cc(C)c(N)c(C)c2)cc(C)c1N | > 92 µM (inactive) | – | inactive | inactive | inactive | inactive | inactive | inactive | inactive | inactive | -7.36% | inactive | -0.244% | 5.74% (inactive) | inactive | inactive | – | 14.1% (inactive) | inactive | inactive
16 | O=[N+]([O-])c1ccccc1CCl | > 92 µM (inactive) | – | inactive | inactive | inactive | – | – | – | – | inactive | -8.73% | inactive | 9.99% | 8.81% (inactive) | inactive | inactive | inactive | 5.58% (inactive) | inactive | inactive
17 | c1ccc2c(c1)CCNC2 | > 92 µM (inactive) | inactive | inactive | inactive | inactive | inactive | inactive | inactive | inactive | – | -9.85% | inactive | -4.26% | – | inactive | inactive | inactive | -0.393% (inactive) | inactive | inactive
18 | Oc1cc(Cl)c(Cl)c(Cl)c1Cl | – | inactive | inactive | inactive | inactive | – | inactive | inactive | inactive | inactive | – | – | – | – | inactive | – | – | -6.73% (inactive) | inactive | inactive
19 | Nc1c(Cl)cc([N+](=O)[O-])cc1Cl | > 92 µM (inactive) | inactive | inactive | inactive | inactive | inactive | inactive | inactive | inactive | inactive | -1.27% and -9.53% | inactive | 7.55% and -9.5% | 16.2% (inactive) and 3.97% (inactive) | inactive | 42.2 µM (active) | inactive | – | inactive | inactive
